In all, about 360,000 compounds went through this assay and about 2,400 (0.67%) were called active. The entries come from a sample that favours actives as a whole. Unmarked numbers belong to inactive results.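 Rule for the calls: active = inhibition above about 55% (limit read from the data); inconclusive = no clear call, values can overlap the other calls; inactive = the rest.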

This assay is described as follows: LAMP-1 surface exposure blockers, TALL-104 cells – cell-based, flow cytometry, MLPCN library, primary screen (AID 651702). The note with it: TALL-104 LAMP-1 surface exposure, at 10 µM, active compounds read high, cells stimulated with thapsigargin and PMA. On the technique in general: Flow cytometry measures light scatter and fluorescence of single cells or particles in a stream.
For `CCN1C(=O)[C@H]2[C@@H](c3ccc(SC4CCCCC4)c(OC)c3)N[C@@](Cc3ccccc3)(C(=O)OC)[C@H]2C1=O`, the inhibition (in general, the drop in the measured response relative to a control, in per cent) was -2.9%.
The figure for `COC(=O)[C@@H](Cc1ccccc1)NC(=O)NCCc1ccccc1` is 2.5%; for `CCCCN1C(=O)/C(=C(/C#N)C(N)=O)c2ccccc21` it is -1.7%.
The figure for `Cc1c(/C=N\NC(=O)c2cc3ccccc3o2)c2ccccc2n1C` is 65.6% (active); for `COc1ccc(NS(=O)(=O)c2cc(NC(=O)CC(=O)c3ccc([N+](=O)[O-])cc3)ccc2C)cc1` it is -16.7%; for `CCN(CC)CCCC(C)n1c2nc(=O)[nH]c(=O)c-2nc2cc(Cl)ccc21` (configuration not stated) it is -0.7%.
With `C=CCn1c(SCc2ccc(Cl)c(Cl)c2)nnc1C(CO)NC(=O)c1ccc(OC)cc1` (configuration not stated), the inhibition was 0.1%.
Regarding `COc1ccccc1C(=O)NCCC(=O)NN1C(=O)NC2(CCCCC2)C1=O`, the inhibition was 4%.
For `CCc1cc(C(=O)N(CC)CC(=O)Nc2c(F)cccc2F)sc1C` the value was 18.1%.
The figure for `OC(CN=c1sc2ccccc2n1CC(O)COc1ccccc1)COc1ccccc1` (configuration not stated) is 91.1% (active); for `Cc1ccc(C)c(S(=O)(=O)N2CCN(c3ncnc4sccc34)CC2)c1` it is -10.6%; for `CC1CCC(NS(=O)(=O)c2ccc3c(c2)CC(=O)N3)CC1` (configuration not stated) it is -3.8%.
The figure for `CC(C(=O)NCC1CCCCC1)N(C)Cc1cccc(Cl)c1` (configuration not stated) is 0.2%; for `COC(=O)C1=C(C(=O)OC)C(c2cc([N+](=O)[O-])ccc2O)c2sc(=O)[nH]c2S1` (configuration not stated) it is 7.4%.
As to `Cc1oc(-c2cccc(Cl)c2)[n+]([O-])c1C`, the inhibition is 8%.
For `CSCCC(NC(=O)COc1ccccc1)C(=O)N1CCN(c2cccc(C(F)(F)F)c2)CC1` (configuration not stated) the value was 1.5%.
For `COc1ccc(C(=O)NCC2CCCO2)cc1S(=O)(=O)NCc1ccc(Cl)cc1` (configuration not stated) the value was -5.7%; for `CCOC(=O)C1=C(C)NC2=C(C(=O)CC(C)(C)C2)C1c1ccsc1` (configuration not stated), 0.2%.
Consider `O=C(COC(=O)/C=C/c1cccc(Cl)c1)NCc1cccs1`, for which the inhibition is 18.2%.
For `COc1ccc(CN2CCN(Cc3cn(C)nc3-c3ccccc3)CC2CCO)c(C)c1C` (configuration not stated) the value was 4.6%; for `COc1ccc(-c2oc3ncnc(NCCCO)c3c2-c2ccc(OC)cc2)cc1`, 70.3% (active); for `COc1ccccc1NS(=O)(=O)c1ccc(C)c(C(=O)NCC(c2ccco2)N(C)C)c1` (configuration not stated), 3.6%.
For `COc1ccc2sc(-c3ccc(N(C)C)cc3)c(-c3ccc4cc[nH]c4c3)c2c1` the value was 72% (active).
The figure for `O=S(=O)(NC1CC1)c1ccc(F)c(F)c1` is -10.9%; for `Cc1ccc(S(=O)(=O)NCC(=O)NNC(=O)c2ccc(Br)cc2)cc1C` it is -1.3%.
For the compound `CCCN(CCC)c1nc2c(C)cccn2c(=O)c1/C=C1/SC(=S)N(Cc2ccco2)C1=O`, the inhibition was 57.2% (active).
For `COc1cccc(Nc2ncccc2C(=O)O)c1` the value was -1.7%.

(Values after PubChem BioAssay AID651702 (NMMLSC, 2012).)
